Shown are actives, neighbours in structure and some others; about 22% of the full set was active somewhere.
LmPK inhibitor: qHTS Assay for Inhibitors of Leishmania Mexicana Pyruvate Kinase (LmPK) | purified LmPK, Kinase-Glo ATP luminescence, 1 h | AID 1721, 2009 | 290,000 compounds, 0.37% hits | Q27686 | Potency, µM (titrated, usually from 57.5 µM), hits mostly inhibitors
Target sequence (Q27686 whole entry, looked up): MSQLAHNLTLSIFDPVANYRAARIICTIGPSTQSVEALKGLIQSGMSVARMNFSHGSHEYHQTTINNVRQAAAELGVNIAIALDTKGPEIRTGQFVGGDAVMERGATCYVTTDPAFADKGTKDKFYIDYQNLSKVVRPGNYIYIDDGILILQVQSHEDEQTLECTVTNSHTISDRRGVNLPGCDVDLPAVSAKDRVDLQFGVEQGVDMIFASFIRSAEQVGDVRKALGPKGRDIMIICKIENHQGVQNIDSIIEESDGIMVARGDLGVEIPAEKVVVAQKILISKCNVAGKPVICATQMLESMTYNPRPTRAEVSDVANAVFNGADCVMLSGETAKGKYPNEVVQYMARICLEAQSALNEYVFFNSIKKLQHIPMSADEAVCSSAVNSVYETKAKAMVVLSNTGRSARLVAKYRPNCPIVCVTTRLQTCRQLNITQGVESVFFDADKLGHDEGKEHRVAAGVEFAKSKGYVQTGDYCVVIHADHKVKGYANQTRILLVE
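Screened at intermediate enzyme activity to detect both inhibitors and activators: LmPK at 0.1 nM, with a 0.5 nM enzyme column as activation reference. PEP 0.5 mM, ADP 0.1 mM; ATP detected by luminescence after 1 h.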
Cycloheximide cs: Cycloheximide Counterscreen for Small Molecule Inhibitors of Shiga Toxin | cell reporter, cycloheximide protein synthesis inhibition counterscreen | max response, % | 300,000 compounds, 12% hits; in the data active = max response mostly above about 13%, no sharp cut-off; inactive = mostly below about 14%; note: read at 38.3 µM for the half of the compounds with a filed dose
Pf growth 48h: Primary qHTS for delayed death inhibitors of the malarial parasite plastid, 48 hour incubation; P. falciparum luciferase growth in erythrocytes, 48 h; Potency, µM (top dose mostly 28.7 µM), usual class: inhibitors; 310,000 compounds, 5.9% hits; AID 504832, 2011
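Cell-based growth assay: transgenic P. falciparum expressing firefly luciferase, cultured in red cells within RPMI 1640 containing 0.5% w/v Albumax, 24 mM bicarbonate and gentamycin. A drop in luciferase activity indicates inhibition.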
Pf growth 96h: Primary qHTS for delayed death inhibitors of the malarial parasite plastid, 96 hour incubation; AID 504834, 2011; 320,000 compounds, 6.9% hits; Potency, µM (top dose mostly 28.7 µM), actives largely listed as inhibitors; P. falciparum luciferase reporter growth, 96 h
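Infected RBCs, 2% Hct / 0.05% parasitemia final; luciferase-reporter P. falciparum; cpd 96 h, 37 C, 5% CO2; luciferase detection reagent; luminescence.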
Shiga toxin inh: A qHTS for Small Molecule Inhibitors of Shiga Toxin; Vero cells, Shiga toxin protein synthesis inhibition reporter; inhibition, % at 38.7 µM; 290,000 compounds, 9.2% hits; AID 2315, 2010; in the data active = inhibition mostly above about 28%, no sharp cut-off; inactive = mostly below about 43%
A number is an active result; . = inactive; ? = inconclusive; / = no result given; + = active, no number; [ ] = another dose, or the depositor's remark. Unless noted, calls come from the whole dose curve; as a rule, active = well fitted inhibition curve with a large enough effect; inconclusive = small, poorly fitted or top-dose-only effect, or another doubt; inactive = no such curve, though single readings can be large or run the other way.

SMILES	LmPK inhibitor	Cycloheximide cs	Pf growth 48h	Pf growth 96h	Shiga toxin inh
CCOc1ccccc1NC(=O)CSc1nnc(Cc2cccn2C)n1-c1ccc(F)cc1	.	.	5.9µM	.	.
COc1cccc(OC)c1C(=O)Nc1ccccc1C(=O)N1CCCCCC1	.	.	.	.	.
CCc1nnc(NC(=O)CSc2ccc(-c3cccs3)nn2)s1	.	.	.	?	.
CC1CCCC(NC(=O)COC(=O)c2cc(S(=O)(=O)N3CCOCC3)ccc2F)C1C (stereo not drawn)	/	/	.	.	/
O=C(Nc1ccc2oc(-c3ccncc3)nc2c1)c1c(F)c(F)c(F)c(F)c1F	.	.	.	.	.
COc1ccc(-n2c(SCC#N)nnc2-c2ccc(NS(=O)(=O)c3ccc(C)cc3)cc2)cc1	.	.	/	.	.
Cc1cc(=O)oc2cc(OCC(=O)N3CCC(C(N)=O)CC3)ccc12	.	.	.	.	.
O=C(COc1ccc(NC(=O)c2cccs2)cc1)c1ccc(F)cc1	.	.	?	.	.
CCC(C)(C)NC(=S)Nc1ccccc1C	.	.	10µM	?	.
CCc1cc(C(=O)N(C)CC(=O)Nc2c(Cl)cccc2Cl)sc1C	/	/	?	.	/
O=c1c2ccccc2c(C=Nc2cccc(S(=O)(=O)NCc3ccco3)c2)c(O)n1-c1ccc(Cl)cn1	.	43.8	14.7µM	?	50.7
Cc1cc(C)n(-c2nc(SCC(=O)O)c3c4c(sc3n2)COC(C)(C)C4)n1	.	.	?	?	.
CC(C)COc1ccc(CNC(=S)Nc2ccccc2)cc1Cl	.	.	.[0.00184 µM]	?	.
Cc1nc(C)c(-c2ccc(SCc3ccccc3F)nn2)s1	.	32.5	.	.	118.7
CCCCOc1c(Cl)cc(CNC(C)(C)CO)cc1OCC	.	.	?	.	.
Cc1cc(-n2c(C)cc(C(=O)CSc3ccc4c(c3)OCCO4)c2C)no1	.	.	?	?	.
O=C(CN(c1ccc(F)cc1)S(=O)(=O)c1ccc2c(c1)OCCO2)Nc1ccccc1	.	20	/	?	.
O=C(NCc1ccccn1)c1cccc(S(=O)(=O)NCc2ccccc2)c1	/	/	.	.	/
CCOC(=O)c1ccc(NC(=O)c2cnccn2)cc1	.	19.9	.	?	.
COc1ccc(N2CCN(CCCNC(=O)C3CCCN(S(=O)(=O)c4c(C)n[nH]c4C)C3)CC2)cc1 (stereo not drawn)	.	.	.	?	.
COc1ccc(OCCC(=O)Nc2ccc(S(N)(=O)=O)cc2)cc1	.	.	.	.	.
COc1cc(OC)c(OC)cc1CCC(C)NCCC(c1ccccc1)c1ccccc1 (stereo not drawn)	.	.	4.1µM	2.1µM	.
Cc1cnn(C(=S)NCCc2ccccc2)c1	.	34	.	/	77
CCc1c(C(=O)N/N=C/c2ccco2)nnn1-c1nonc1N	.	.	.	.	.
C/C(=N\NC(=O)C1=NNC(=O)C1C)c1cccs1 (stereo not drawn)	.	33.9	.	.	90.2
SMILES	LmPK inhibitor	Cycloheximide cs	Pf growth 48h	Pf growth 96h	Shiga toxin inh
Cn1c([N+](=O)[O-])cnc1N1CCN(c2nncs2)C1=O	.	.	.	.	.
CCOc1ccc(NC(=O)CN(C)C(=O)c2cc(-c3ccc(OC)cc3)nc3ccccc23)cc1OCC	/	/	9.3µM	7.4µM	/
O=C(NCC1CCCO1)c1ccc(C(=O)NCC2CCCO2)cc1 (stereo not drawn)	.	.	.	0.47µM	.
Cc1ccc(C(=O)O)cc1NC(=O)c1ccc2c(c1)C(=O)N(c1ccc([N+](=O)[O-])cc1)C2=O	.	.	.	?	.
COC(=O)c1ccc(NC(=O)C[n+]2ccccc2)cc1	.	.	.	13µM	.
O=C(c1cc(-c2ccc3c(c2)OCO3)on1)N1CCOCC1	?	20.1	.	.	+
O=C(NC1CCCCCC1)c1ccc(-n2cnnc2)cc1	.	.	?	.	.
C=CCn1c(=NC(=O)c2cccs2)sc2cccc(OC)c21	.	28	?	?	53
Cc1cc(NC(=O)CSc2nc3ccccc3c(=O)n2C(C)c2ccccc2)no1 (stereo not drawn)	.	.	/	11.7µM	.
O=C(Nc1cccc(Cl)c1Cl)c1ccc(-c2ccccc2)cc1	.	.	.	.	.
O=C(CSc1nncn1-c1ccccc1)Nc1ccccc1	.	.	.	?	.
[Hg+][c]1ccccc1	/	/	4.8µM	3.4µM	/
CC12CCC(C/C1=N/OC(=O)c1cccc([N+](=O)[O-])c1)C2(C)C (stereo not drawn)	.	.	.	.	.
Cc1ccc(S(=O)(=O)c2cc3cc(Br)ccc3oc2=O)cc1	.	.	.	1.7µM	.
O=C(c1ccccc1)c1ccc(O)cc1O	.	.	.	.	.
CC(C)COc1ccc(C(=O)Nc2ccc([N+](=O)[O-])cc2)cc1	.	30	.	.	51
CCCCNC(=O)CC1NCCNC1=O (stereo not drawn)	.	.	.	.	.
Cc1ccc(/C=N/Nc2cccc(C(=O)O)c2)s1	.	86	.	.	126
